The subject of test [1] is Human papillomavirus type 1a protein E7 (residues 44-93). Description: small molecules binding HPV E7 44-93 – biochemical, small-molecule microarray, residues 44-93, 635 nm fluorescence, primary screen (AID 1108).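 Also: E7 fragment applied at 1 µg/mL in TBST for 1 h at 4 C; score combines spot fluorescence with its signal to noise ratio.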 Particulars: fluorescence 635 nm, higher = more signal.
Test [2] is described as follows: hepatitis C replication reporter changes, two-sided – Huh7 cells, luciferase reporter, HCV replication inhibitor project, primary screen (AID 1109).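 Also: huh7 hepatoma cells harbouring a luciferase neomycin HCV replicon reporter; luciferase luminescence as measure of HCV replicon replication; test concentration not given here.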 Particulars: Huh7 HCV replicon luciferase reporter, 48 h; higher = more signal. In general terms: A reporter such as luciferase makes a cellular process visible.
Test [3] concerns the target Left-right determination factor 2 (Homo sapiens) (UniProt O00292). Description: small molecules binding LEFTY2 protein – biochemical, small-molecule microarray, 635 nm fluorescence scan, primary screen (AID 1110). As to conditions: higher = more signal.
For test [4], the target named is Calmodulin-1 (Homo sapiens) (UniProt P0DP23). Briefly: small molecules binding calmodulin-1 with EGTA – biochemical, small-molecule microarray, Cy5-labelled CALM1, profiling panel (AID 1111).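 Also: labelled calmodulin applied in Tris saline Tween buffer holding calcium plus EGTA and DTT.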 As to conditions: Cy5-CALM1 binding fluorescence, higher = more signal.
The target is the same in test [5]. Briefly: small molecules binding Ca-loaded calmodulin-1 – biochemical, small-molecule microarray, Cy5-labelled CALM1, plus calcium, artefact control for SMM control-protein annotation, profiling panel (AID 1112).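 Also: score merges spot fluorescence with signal to noise from triplicate slides.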 As to conditions: Cy5-CALM1 binding fluorescence, higher = more signal.
The nature of test [6]: probe aWnt5a binding to arrayed compounds – biochemical, biotinylated probe, 635/667 nm fluorescence, primary screen (AID 1113).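 Also: score merges 667 nm fluorescence intensity with signal-to-noise per printed feature.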 As to conditions: small-molecule microarray, higher = more signal.
Test [7] can be described thus: probe aShh binding to arrayed compounds – biochemical, biotinylated probe, 635/667 nm fluorescence, primary screen (AID 1114).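 Also: probe is biotin-labelled aShh protein from a stem cell growth factor screen; measures binding of labelled protein to compounds printed on the slide; score merges feature fluorescence at 667 nm with signal-to-noise.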 Particulars: small-molecule microarray, higher = more signal.
A short description of test [8]: probe aNog binding to arrayed compounds – biochemical, biotinylated probe, 635/667 nm fluorescence, primary screen (AID 1115).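 Also: probe is biotinylated aNog protein used at 0.15 µg/mL for 1 h at 4 C; z-score combines 667 nm fluorescence of each spot with its signal to noise.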 Particulars: small-molecule microarray, higher = more signal.
The target in test [9] is Torsin-1A-interacting protein 1 (Homo sapiens) (UniProt Q5JTV8). Briefly: compound microarray binding of lysate hLAP1 – cell lysate, small-molecule microarray, COS7 lysate, 635/667 nm fluorescence, primary screen (AID 1116). As to conditions: 635 nm fluorescence, higher = more signal.
Test [10] deals with Alpha-bungarotoxin (Bungarus multicinctus) (UniProt P60615). Description: compounds binding labelled alpha-BTX control protein – biochemical, small-molecule microarray, Alexa647 label, 635/667 nm fluorescence, artefact control for SMM control protein annotation, profiling panel (AID 1117). Particulars: alpha-BTX-A647 binding fluorescence, higher = more signal.
The target in a further test is Albumin (Bos taurus) (UniProt P02769). Description: compounds binding labelled BSA control protein – biochemical, small-molecule microarray, Alexa647 label, 635/667 nm fluorescence, artefact control for SMM control protein annotation, profiling panel (AID 1118).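 Also: score merges 667 nm emission intensity and signal-to-noise per printed compound spot.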 Particulars: BSA-A647 binding, fluorescence 635 nm, higher = more signal.
A short description of test [11]: probe aXIP binding to arrayed compounds – biochemical, NeuroSMM set, 635/667 nm fluorescence, primary screen (AID 1119).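 Also: probe is the protein aXip251-270 applied at 1 µg/mL to compound-printed slides; binding of probe to printed compounds measured as 667 nm fluorescence plus signal to noise.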 As to conditions: small-molecule microarray, higher = more signal, called active from +8 up or from −8 down.
Test [12] in a line: probe aNOTCH3 binding on compound microarray – biochemical, small-molecule microarray, 635/667 nm fluorescence, primary screen (AID 1120).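 Also: probe is a biotin-tagged antibody raised against NOTCH3 rather than NOTCH3 protein; score merges spot fluorescence near 667 nm with spot signal to noise.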 As to conditions: higher = more signal.
A short description of test [13]: probe aNOTCH2 binding on compound microarray – biochemical, small-molecule microarray, 635/667 nm fluorescence, primary screen (AID 1121).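 Also: score merges feature fluorescence read at 667 nm with its signal to noise.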 Particulars: higher = more signal.
Test [14] concerns the target Carbonic anhydrase 2 (Homo sapiens) (UniProt P00918). Description: compounds binding carbonic anhydrase 2 – biochemical, small-molecule microarray, Alexa647-labelled CAII, profiling panel (AID 1122). Particulars: CAII-A647 binding fluorescence, higher = more signal.
A short description of test [15]: COS7 lysate on small-molecule microarray, probe aHis, 635 nm (AID 1123).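 Also: z-score combines 667nm fluorescence intensity with signal-to-noise per printed compound spot.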 Particulars: COS7 cell lysate, fluorescence, higher = more signal.
A short description of test [16]: probe aLAP1 signal on lysate-treated microarray – cell lysate, small-molecule microarray, COS7 lysate, primary screen (AID 1124).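 Also: lysate comes from COS7 cells expressing LAP1 and is applied at 0.3 µg/mL; score merges spot fluorescence near 667 nm with signal-to-noise over triplicate slides.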 As to conditions: probe aLAP1, fluorescence, higher = more signal.
The next test concerns Sam68 (KHDRBS1). Briefly: compounds binding KHDRBS1 protein – biochemical, small-molecule microarray, 635 nm fluorescence, primary screen (AID 1125).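 Also: score merges 667 nm channel intensity with signal to noise over triplicate slides.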 As to conditions: higher = more signal.
The test system of test [17] is Chordin-like protein 2 (CHRDL2). Description: compounds binding chordin-like 2 – biochemical, small-molecule microarray, 635 nm fluorescence, primary screen (AID 1126).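 Also: printed compound slides probed with Chrdl2 protein at 4 µg/mL for 1 h at 4 C; score merges 667 nm emission intensity with signal to noise over three replicate slides.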 Particulars: fluorescence 635 nm, higher = more signal.
In test [18] the target is Concanavalin-A (Canavalia ensiformis) (UniProt P02866). Briefly: compounds binding concanavalin A lectin – biochemical, small-molecule microarray, Alexa647 label, 635 nm, artefact control for SMM control protein annotation, primary screen (AID 1127).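 Also: z combines 667 nm emission intensity with signal-to-noise across three replicate slides.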 As to conditions: ConA-A647 binding fluorescence, higher = more signal.

The source made the active and inactive calls.

Torsin-1A-interacting protein 1 (Homo sapiens), sequence (Q5JTV8 whole entry, looked up): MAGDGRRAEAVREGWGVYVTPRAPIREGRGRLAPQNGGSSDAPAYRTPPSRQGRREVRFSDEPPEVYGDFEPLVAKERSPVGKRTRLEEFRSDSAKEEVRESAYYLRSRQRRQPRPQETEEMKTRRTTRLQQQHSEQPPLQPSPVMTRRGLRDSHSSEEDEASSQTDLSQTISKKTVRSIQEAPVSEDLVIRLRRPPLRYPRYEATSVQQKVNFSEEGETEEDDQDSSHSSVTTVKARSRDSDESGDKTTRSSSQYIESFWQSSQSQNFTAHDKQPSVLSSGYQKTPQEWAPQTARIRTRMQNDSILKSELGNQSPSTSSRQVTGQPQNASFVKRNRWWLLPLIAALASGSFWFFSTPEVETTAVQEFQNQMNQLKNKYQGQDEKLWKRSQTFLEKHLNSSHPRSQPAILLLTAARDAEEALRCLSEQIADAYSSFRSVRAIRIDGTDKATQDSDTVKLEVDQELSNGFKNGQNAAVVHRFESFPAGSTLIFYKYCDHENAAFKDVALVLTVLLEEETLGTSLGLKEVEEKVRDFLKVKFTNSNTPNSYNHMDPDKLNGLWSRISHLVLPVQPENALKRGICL
Left-right determination factor 2 (Homo sapiens), sequence (O00292 whole entry, looked up): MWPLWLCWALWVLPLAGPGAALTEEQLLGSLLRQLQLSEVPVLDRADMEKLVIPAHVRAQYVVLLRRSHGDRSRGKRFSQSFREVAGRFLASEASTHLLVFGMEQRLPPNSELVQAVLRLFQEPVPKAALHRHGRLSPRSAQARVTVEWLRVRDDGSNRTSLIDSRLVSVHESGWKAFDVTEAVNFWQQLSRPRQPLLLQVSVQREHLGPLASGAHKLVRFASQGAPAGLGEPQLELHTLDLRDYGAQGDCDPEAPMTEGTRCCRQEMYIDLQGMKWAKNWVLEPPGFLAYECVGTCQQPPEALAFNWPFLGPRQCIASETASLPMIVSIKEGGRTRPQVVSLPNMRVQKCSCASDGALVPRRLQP
Albumin (Bos taurus), sequence (P02769 whole entry, looked up): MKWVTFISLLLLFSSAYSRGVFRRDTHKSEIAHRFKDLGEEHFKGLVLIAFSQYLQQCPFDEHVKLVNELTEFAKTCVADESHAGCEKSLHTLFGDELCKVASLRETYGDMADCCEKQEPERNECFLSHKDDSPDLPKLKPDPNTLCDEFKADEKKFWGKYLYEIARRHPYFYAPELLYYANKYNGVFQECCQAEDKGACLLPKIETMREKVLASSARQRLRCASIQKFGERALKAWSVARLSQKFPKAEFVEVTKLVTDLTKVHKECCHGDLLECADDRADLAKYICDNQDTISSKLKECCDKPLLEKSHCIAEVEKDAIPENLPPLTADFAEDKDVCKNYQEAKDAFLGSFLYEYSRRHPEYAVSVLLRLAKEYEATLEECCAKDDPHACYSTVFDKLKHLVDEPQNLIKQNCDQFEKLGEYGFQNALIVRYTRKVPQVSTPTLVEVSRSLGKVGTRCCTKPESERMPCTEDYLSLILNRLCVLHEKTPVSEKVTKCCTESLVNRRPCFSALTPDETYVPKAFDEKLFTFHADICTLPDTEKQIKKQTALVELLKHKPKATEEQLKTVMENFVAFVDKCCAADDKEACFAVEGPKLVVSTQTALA
Concanavalin-A (Canavalia ensiformis), sequence (P02866 whole entry, looked up): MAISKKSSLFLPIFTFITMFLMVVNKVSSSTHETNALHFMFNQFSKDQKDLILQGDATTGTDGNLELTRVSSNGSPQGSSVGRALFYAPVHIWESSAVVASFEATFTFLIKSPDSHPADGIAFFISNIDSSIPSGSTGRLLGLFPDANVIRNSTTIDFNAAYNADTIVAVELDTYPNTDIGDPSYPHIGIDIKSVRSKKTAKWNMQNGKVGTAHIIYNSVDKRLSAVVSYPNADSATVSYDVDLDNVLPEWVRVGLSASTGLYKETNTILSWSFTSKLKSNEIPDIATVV
Alpha-bungarotoxin (Bungarus multicinctus), sequence (P60615 whole entry, looked up): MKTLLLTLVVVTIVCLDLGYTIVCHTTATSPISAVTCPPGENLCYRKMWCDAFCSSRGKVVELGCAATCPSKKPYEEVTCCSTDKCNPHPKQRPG

Regarding `O=C1[C@H]2[C@H]3[C@H](O)[C@H](O)CC(=NOC[C@@H](O)COCc4ccco4)[C@@H]3CC[C@H]2C(=O)N1c1cccc(Oc2ccccc2)c1`, the composite z-score in test [1] was -0.645; in test [3] it was 0.103; in test [4], 0.0705; in [5], -0.511; in [6], -0.0758; in test [7], -0.289. For the same compound, the composite z-score is -0.29 in test [8]; -0.0841 in [9]; 0.534 in test [10]; -0.407 with Albumin (Bos taurus); -0.147 in test [12]; -0.22 in test [13]. Also, the composite z-score in test [14] was -0.0803; in test [15] it was -0.704; in test [16] it was -0.0713; in the test on Sam68 (KHDRBS1), -1.43; in [17], 0.381; in [18] it was 0.391. This compound came in with a z-score in test [2] of -0.739. The composite Z-score in test [11] was -0.352 (inactive).

For the compound `CCCNC(=O)OC[C@H]1O[C@H](CCON=C[C@@H](C)[C@H](OCc2ccccc2)C(C)C)C=C[C@@H]1Oc1ccc(OC)cc1`, the composite z-score in [1] was 0.427; in [3] it was 0.182; in test [4], -0.755; in [5] it was -0.515; in test [6], -0.156; in test [7] it was -0.484. Moreover, the composite z-score in test [8] was -0.196; in test [9] it was -0.163; in test [10], 0.297; with Albumin (Bos taurus), -0.655; in test [12], -0.0308; in [13], -0.149. Further, the composite z-score in [14] is -0.473; in [15], 0.775; in [16], -0.394; in the test with Sam68 (KHDRBS1), -1.04; in [17], 0.379; in test [18], -0.501. The same compound came in with a z-score in [2] of -2.17. Further, the composite Z-score in [11] was -0.288 (inactive).

`CON=C(C)CCC(=O)OC[C@H]1O[C@H](C#Cc2ccccc2)C=C[C@@H]1Oc1ccc(C)cc1`: the composite z-score was 0.247 in [1]; 0.395 in test [3]; -0.118 in [4]; -0.545 in test [5]; -0.0924 in [6]; -0.0709 in test [7]. Also, the composite z-score in test [8] is 0.0369; in [9], 0.571; in test [10], 0.35; in the test with Albumin (Bos taurus) it was 0.468; in test [12] it was -0.0111; in test [13], -0.0751. Besides, the composite z-score in test [14] is 0.263; in test [15], 0.661; in [16], 0.232; in the test on Sam68 (KHDRBS1) it was 0.626; in test [17], 0.479; in [18] it was 0.491. For the same compound, the z-score in [2] was -3.53. In addition, the composite Z-score in [11] is -0.054 (inactive).

Consider `CCOC(=O)CCN1C(=O)[C@H]2[C@H]3[C@H](O)[C@H](O)CC(=O)[C@@H]3CC[C@H]2C1=O`, for which the composite z-score in test [1] is 0.555; in test [3], 0.657; in test [4] it was 0.0068; in test [5] it was -0.135; in test [6], -0.0924; in test [7] it was -0.138. Also, the composite z-score in test [8] is -0.252; in test [9], 0.597; in test [10], 0.321; with Albumin (Bos taurus), 0.206; in test [12] it was -0.0448; in test [13], -0.12. For the same compound, the composite z-score is 0.494 in test [14]; 0.696 in test [15]; -0.732 in test [16]; 0.81 with Sam68 (KHDRBS1); 0.514 in test [17]; 0.729 in test [18]. This compound showed a z-score in test [2] of -0.408. In test [11], the composite Z-score is -0.778 (inactive).

For `COc1ccc(O[C@H]2C=C[C@@H](c3ccccc3)O[C@@H]2CON=C(C)CCN2CCCc3nc(C)c(C)cc32)cc1`, the composite z-score in test [1] is 1.09; in test [3], 0.597; in test [4], 0.284; in test [5], -0.425; in [6] it was -0.0869; in [7] it was -0.0769. The composite z-score was -0.158 in [8]; 0.358 in test [9]; 0.651 in test [10]; 0.118 with Albumin (Bos taurus); 0.0225 in test [12]; -0.048 in test [13]. Also, the composite z-score came to 0.437 in test [14]; 0.896 in [15]; 0.271 in test [16]; 1.05 in the test on Sam68 (KHDRBS1); 0.369 in test [17]; 0.946 in [18]. The z-score in [2] is -2.04. Also, the composite Z-score in test [11] was 0.528 (inactive).

On to `C=CC[C@@H]1C=C[C@H](ON=C2C[C@@H](O)[C@@H](O)[C@@H]3[C@@H]4C(=O)N(CC)C(=O)[C@@H]4CC[C@@H]23)[C@@H](CO)O1`, for which the composite z-score is -0.573 in [1]; 0.13 in test [3]; -0.758 in test [4]; -0.777 in [5]; -0.131 in test [6]; 0.116 in [7]. The composite z-score in [8] is 0.0541; in test [9] it was -0.164; in test [10], -1.03; with Albumin (Bos taurus), -0.873; in [12] it was -0.16; in test [13], -0.237. Further, the composite z-score was 0.452 in test [14]; 0.429 in test [15]; -0.289 in [16]; -0.444 in the test on Sam68 (KHDRBS1); -0.0673 in [17]; -1.18 in [18]. In test [2], this compound yielded a z-score of 0.0355. Moreover, in [11], the composite Z-score was -0.116 (inactive).

On to `COc1ccc(COC(=O)NN=C2C[C@@H](O)[C@@H](O)[C@@H]3[C@@H]4C(=O)N(C5CCCCC5)C(=O)[C@@H]4CC[C@@H]23)cc1`, for which the composite z-score was 0.14 in [1]; 0.0141 in test [3]; -0.53 in [4]; -0.811 in [5]; -0.0529 in test [6]; -0.0769 in [7]. Moreover, the composite z-score in test [8] is -0.261; in test [9], -0.011; in test [10] it was 0.229; with Albumin (Bos taurus), 0.157; in test [12] it was 0.289; in test [13] it was -0.0256. Moreover, the composite z-score was -0.143 in test [14]; 0.0678 in test [15]; -0.253 in test [16]; -0.0188 in the test on Sam68 (KHDRBS1); -0.108 in test [17]; -0.35 in [18]. The z-score in test [2] is -1.76. Moreover, the composite Z-score in test [11] was -0.218 (inactive).

These data come from PubChem BioAssay.
